Experimental data published in PubChem BioAssay AID1159580 (chemical genetic matrix, 2015).
Among all 5,500 compounds or so, about 2,000 (36%) were called active. Roughly 18% stayed inconclusive and do not appear here. The list shows a part of the results. A number with no mark means an inactive call. Rule as the data show it: active = normalized growth mostly below about 0.91 (no sharp cut-off); inconclusive = no clear call, values can overlap the other calls; inactive = mostly above about 0.92.

Assay: chemical genetic growth profiling, strain panel (AID 1159580);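 also: tested at 20 µM; growth read once vehicle control cultures reached saturation at 30 °C; 1 = growth at the plate median or of vehicle wells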
Settings: S. cerevisiae deletion strains, growth OD

Which normalized growth (locus YAL021C, strain ccr4, stronger effect = lower value) does the source give for CC1=NN(c2ccccc2)C(=O)C1 here?
Its normalized growth is 0.982.

And the normalized growth (locus YAL026C, strain drs2, stronger effect = lower value)?
The normalized growth was 0.959.

And the normalized growth (locus YAL030W, strain snc1, stronger effect = lower value)?
Its normalized growth is 0.998.

And the normalized growth (locus YBL061C, strain skt5, stronger effect = lower value)?
The normalized growth was 0.987.

And the normalized growth (locus YBR009C, strain hhf1, stronger effect = lower value)?
Its normalized growth is 0.936.

What about the normalized growth (locus YBR021W, strain FUR4, stronger effect = lower value) of the same molecule?
Its normalized growth is 0.993.

What about the normalized growth (locus YBR023C, strain chs3, stronger effect = lower value) of the same molecule?
Its normalized growth is 0.983.

And the normalized growth (locus YBR171W, strain sec66, stronger effect = lower value)?
The normalized growth was 0.994.

And the normalized growth (locus YBR229C, strain ROT2, stronger effect = lower value)?
The normalized growth was 0.978.

What about the normalized growth (locus YBR231C, strain swc5, stronger effect = lower value) of the same molecule?
Its normalized growth is 0.979.

What about the normalized growth (locus YBR279W, strain paf1, stronger effect = lower value) of the same molecule?
The normalized growth was 0.979.

And the normalized growth (locus YCL011C, strain gbp2, stronger effect = lower value)?
The normalized growth was 0.98.

And the normalized growth (locus YCL016C, strain dcc1, stronger effect = lower value)?
Its normalized growth is 0.965.

What about the normalized growth (locus YCL029C, strain bik1, stronger effect = lower value) of the same molecule?
The normalized growth was 0.982.

And the normalized growth (locus YCL061C, strain MRC1, stronger effect = lower value)?
Its normalized growth is 0.985.

And the normalized growth (locus YCL069W, strain vba3, stronger effect = lower value)?
Its normalized growth is 0.986.

And the normalized growth (locus YCR088W, strain abp1, stronger effect = lower value)?
Its normalized growth is 0.993.

And the normalized growth (locus YDL005C, strain med2, stronger effect = lower value)?
Its normalized growth is 0.975.

And the normalized growth (locus YDL035C, strain GPR1, stronger effect = lower value)?
Its normalized growth is 0.955.

And the normalized growth (locus YDL040C, strain nat1, stronger effect = lower value)?
The normalized growth was 0.978.

And the normalized growth (locus YDL074C, strain BRE1, stronger effect = lower value)?
Its normalized growth is 0.912.

What about the normalized growth (locus YDL101C, strain DUN1, stronger effect = lower value) of the same molecule?
Its normalized growth is 0.957.

What about the normalized growth (locus YDL134C, strain PPH21, stronger effect = lower value) of the same molecule?
The normalized growth was 0.971.

What about the normalized growth (locus YDL185W, strain tfp1, stronger effect = lower value) of the same molecule?
Its normalized growth is 0.976.

What about the normalized growth (locus YDL192W, strain arf1, stronger effect = lower value) of the same molecule?
Its normalized growth is 0.918.

And the normalized growth (locus YDR001C, strain nth1, stronger effect = lower value)?
The normalized growth was 0.994.

What about the normalized growth (locus YDR069C, strain doa4, stronger effect = lower value) of the same molecule?
Its normalized growth is 0.969.

What about the normalized growth (locus YDR101C, strain arx1, stronger effect = lower value) of the same molecule?
Its normalized growth is 1.01.

And the normalized growth (locus YDR137W, strain rgp1, stronger effect = lower value)?
The normalized growth was 0.899.

What about the normalized growth (locus YDR159W, strain sac3, stronger effect = lower value) of the same molecule?
Its normalized growth is 0.957.

And the normalized growth (locus YDR162C, strain NBP2, stronger effect = lower value)?
Its normalized growth is 0.925.

And the normalized growth (locus YDR195W, strain ref2)?
The normalized growth was 1.

What about the normalized growth (locus YDR297W, strain sur2, stronger effect = lower value) of the same molecule?
The normalized growth was 0.983.

And the normalized growth (locus YDR318W, strain mcm21, stronger effect = lower value)?
The normalized growth was 0.904 (active).

And the normalized growth (locus YDR334W, strain swr1, stronger effect = lower value)?
Its normalized growth is 0.992.

What about the normalized growth (locus YDR335W, strain msn5, stronger effect = lower value) of the same molecule?
The normalized growth was 0.99.

What about the normalized growth (locus YDR388W, stronger effect = lower value) of the same molecule?
The normalized growth was 0.958.

What about the normalized growth (locus YDR392W, strain spt3, stronger effect = lower value) of the same molecule?
Its normalized growth is 0.609 (active).

What about the normalized growth (locus YDR502C, strain sam2, stronger effect = lower value) of the same molecule?
Its normalized growth is 0.934.

And the normalized growth (locus YEL003W, strain gim4, stronger effect = lower value)?
Its normalized growth is 0.97.

What about the normalized growth (locus YEL037C, strain rad23, stronger effect = lower value) of the same molecule?
Its normalized growth is 0.994.

What about the normalized growth (locus YEL061C, strain CIN8 (second series), stronger effect = lower value) of the same molecule?
The normalized growth was 0.988.

And the normalized growth (locus YEL061C, strain CIN8, stronger effect = lower value)?
The normalized growth was 0.992.

What about the normalized growth (locus YER015W, strain faa2, stronger effect = lower value) of the same molecule?
Its normalized growth is 0.987.

What about the normalized growth (locus YER016W, strain bim1, stronger effect = lower value) of the same molecule?
The normalized growth was 0.99.

What about the normalized growth (locus YER110C, stronger effect = lower value) of the same molecule?
Its normalized growth is 0.98.

And the normalized growth (locus YER111C, strain swi4, stronger effect = lower value)?
Its normalized growth is 0.989.

And the normalized growth (locus YER155C, strain BEM2 (second series), stronger effect = lower value)?
The normalized growth was 0.917.

And the normalized growth (locus YER155C, strain BEM2, stronger effect = lower value)?
Its normalized growth is 0.991.

What about the normalized growth (locus YER167W, strain BCK2, stronger effect = lower value) of the same molecule?
Its normalized growth is 0.952.

What about the normalized growth (locus YFR010W, strain ubp6, stronger effect = lower value) of the same molecule?
The normalized growth was 0.983.

What about the normalized growth (locus YGL078C, strain dbp3, stronger effect = lower value) of the same molecule?
The normalized growth was 0.98.

What about the normalized growth (locus YGL086W, strain mad1, stronger effect = lower value) of the same molecule?
The normalized growth was 0.955.

What about the normalized growth (locus YGL167C, strain pmr1, stronger effect = lower value) of the same molecule?
The normalized growth was 0.982.

What about the normalized growth (locus YGL173C, strain kem1, stronger effect = lower value) of the same molecule?
Its normalized growth is 0.974.

What about the normalized growth (locus YGL227W, strain vid30, stronger effect = lower value) of the same molecule?
The normalized growth was 0.995.

And the normalized growth (locus YGL240W, strain doc1, stronger effect = lower value)?
The normalized growth was 0.952.

And the normalized growth (locus YGL248W, strain PDE1, stronger effect = lower value)?
Its normalized growth is 0.963.

And the normalized growth (locus YGL253W, strain hxk2, stronger effect = lower value)?
Its normalized growth is 0.976.

What about the normalized growth (locus YGR135W, strain pre9, stronger effect = lower value) of the same molecule?
The normalized growth was 0.914.

And the normalized growth (locus YGR252W, strain gcn5, stronger effect = lower value)?
The normalized growth was 0.867.

And the normalized growth (locus YHR013C, strain ard1, stronger effect = lower value)?
The normalized growth was 0.881.

What about the normalized growth (locus YHR027C, strain rpn1, stronger effect = lower value) of the same molecule?
The normalized growth was 0.985.

What about the normalized growth (locus YHR030C, strain SLT2, stronger effect = lower value) of the same molecule?
Its normalized growth is 0.987.

And the normalized growth (locus YHR079C, strain IRE1 (second series), stronger effect = lower value)?
The normalized growth was 0.981.

What about the normalized growth (locus YHR094C, strain hxt1, stronger effect = lower value) of the same molecule?
Its normalized growth is 0.982.

And the normalized growth (locus YHR129C, strain ARP1, stronger effect = lower value)?
Its normalized growth is 0.972.

What about the normalized growth (locus YHR142W, strain chs7, stronger effect = lower value) of the same molecule?
The normalized growth was 0.972.

What about the normalized growth (locus YHR200W, strain rpn10, stronger effect = lower value) of the same molecule?
Its normalized growth is 0.975.

And the normalized growth (locus YIL066C, strain RNR3, stronger effect = lower value)?
Its normalized growth is 0.929.

And the normalized growth (locus YIL073C, strain SPO22, stronger effect = lower value)?
Its normalized growth is 0.898.

What about the normalized growth (locus YIL125W, strain kgd1, stronger effect = lower value) of the same molecule?
The normalized growth was 0.93 (active).

And the normalized growth (locus YIR030C, strain dcg1, stronger effect = lower value)?
Its normalized growth is 0.978.

And the normalized growth (locus YJL092W, strain hpr5, stronger effect = lower value)?
The normalized growth was 0.985.

What about the normalized growth (locus YJL095W, strain BCK1 (second series), stronger effect = lower value) of the same molecule?
Its normalized growth is 0.983.

What about the normalized growth (locus YJL095W, strain BCK1, stronger effect = lower value) of the same molecule?
The normalized growth was 0.935.

And the normalized growth (locus YJL115W, strain asf1, stronger effect = lower value)?
The normalized growth was 0.983.

What about the normalized growth (locus YJL129C, strain trk1, stronger effect = lower value) of the same molecule?
Its normalized growth is 0.985.

What about the normalized growth (locus YJL134W, strain LCB3, stronger effect = lower value) of the same molecule?
The normalized growth was 0.981.

What about the normalized growth (locus YJL154C, strain vps35, stronger effect = lower value) of the same molecule?
The normalized growth was 0.997.

What about the normalized growth (locus YJL164C, strain tpk1, stronger effect = lower value) of the same molecule?
Its normalized growth is 0.973.

And the normalized growth (locus YJL166W, strain qcr8, stronger effect = lower value)?
The normalized growth was 0.949.

What about the normalized growth (locus YJL168C, strain set2, stronger effect = lower value) of the same molecule?
Its normalized growth is 0.993.

And the normalized growth (locus YJL187C, strain SWE1 (second series), stronger effect = lower value)?
Its normalized growth is 0.986.

What about the normalized growth (locus YJL187C, strain SWE1, stronger effect = lower value) of the same molecule?
Its normalized growth is 0.983.

And the normalized growth (locus YJR043C, strain POL32, stronger effect = lower value)?
The normalized growth was 0.998.
